The list is not random: actives were taken first. Their share in the collection is about 2.9%.
a7 integrin act: activates integrin-mediated alleviation for muscular dystrophy | 350,000 tested, 0.064% active | alpha7betagal myoblasts, beta-gal FDG fluorescence, 48 h | Potency, µM (doses to about 38.3 µM), inactives show at the top dose activation, most hits filed as activators; active means well fitted activation curve with a large enough effect; inconclusive means small, poorly fitted or top-dose-only effect; inactive means no such curve, though single readings can be large or run the other way;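 further: potency means the concentration at half of the fitted maximal effect; 100% = response of the positive control SU9516; nearly all actives have a fitted effect of over 60% in size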
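Alpha7betagal+/- myoblasts (passage 13) were plated 16-24 hr, then exposed to compounds (1:260 dilution of DMSO stock) for 48 hours at 37C. After MPER lysis, β-galactosidase reporter activity was read as FDG fluorescence (ex 480/em 540) after 30 minutes.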
D3 ag: D3 dopamine receptor (human) agonism | P35462 | D3R DiscoveRx beta-arrestin cells, luminescence, 90 min | max activation, % | 410,000 tested, 0.58% active | AID 652048; in the data active means max activation above about 30%; further: 0% is about no effect
Target sequence (P35462 whole entry, looked up): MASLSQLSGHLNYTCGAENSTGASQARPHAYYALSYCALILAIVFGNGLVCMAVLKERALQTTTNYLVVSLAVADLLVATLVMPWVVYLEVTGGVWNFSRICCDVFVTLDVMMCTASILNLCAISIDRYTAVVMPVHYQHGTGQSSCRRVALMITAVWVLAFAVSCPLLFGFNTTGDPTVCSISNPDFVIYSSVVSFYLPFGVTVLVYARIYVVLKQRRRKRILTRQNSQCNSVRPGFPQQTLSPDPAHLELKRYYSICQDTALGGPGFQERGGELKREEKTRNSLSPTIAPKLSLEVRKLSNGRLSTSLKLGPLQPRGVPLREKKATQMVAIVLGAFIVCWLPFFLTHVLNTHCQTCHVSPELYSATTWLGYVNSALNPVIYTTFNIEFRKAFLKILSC
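Agonist mode: compounds and dopamine controls were applied to plated cells for 90 min at 37 degrees C after an overnight attachment at 1500 cells/well. Luminescent read-out followed 30 - 60 minutes at room temperature with DiscoveRx detection reagent.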
D3 antag: D3 dopamine receptor (human) antagonism; D3R cells, DiscoveRx beta-arrestin luminescence, antagonist mode; active compounds read low; max response, negative = inhibition, %; 360,000 tested, 2.5% active; in the data active means max response below about -50%; inconclusive means no clear call, values can overlap the other calls; further: on the % scale 0 is the no-effect control and ±100 the full control effect
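Cells plated overnight at 1500 cells/well, then exposed to library compounds with dopamine controls for 90 minutes at 37 degrees C. DiscoveRx reagent added for 30–60 minutes at room temperature; luminescence read, quantitative HTS format.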
Numbers without * were called inactive; ? = inconclusive; · = no result shown; [ ] = remark or other dose.

SMILES	a7 integrin act	D3 ag	D3 antag
Cc1cn([C@H]2C[C@H](O)[C@@H](CNCc3ccc(-c4cc(Cl)ccc4C(F)(F)F)o3)O2)c(=O)[nH]c1=O	15.6%	-17.0	-75.1*
CO/N=C/c1ccc(N2CCN(C(=O)c3ccc(F)cc3)CC2)c([N+](=O)[O-])c1	12.0%[7.66 µM]	1.1	27.0
CCc1ccc(/C=N/n2c(C3CCCCC3)n[nH]c2=S)cc1	-44.4%	-3.6	?
COc1cc(C#CC#CCN2CCCCC2)ccc1O	0.4%	-21.5	-116.3*
C=CCSc1nnc(-c2ccc([N+](=O)[O-])cc2)o1	17.7%	-0.7	-24.5
O=S(=O)(c1ccc(Cl)cc1)N1CCN(Cc2c[nH]c3ccccc23)CC1	0.4%	6.0	0.4
CCOC(=O)c1cc2c(C)n(-c3ccc(C)cc3)c(C)c2ccc1=O	-65.6%	-8.5	-11.2
COC(=O)c1c(-c2ccc(OC)cc2)sc2ccc(-c3ccc4c(c3)OCO4)cc12	-5.3%	4.5	1.1
COC(=O)c1ccc(CN2CCCC(CO)(Cc3ccc(F)cc3F)C2)cc1 (stereo not given)	0.0%	-18.4	-95.9*
COc1cc(OC)cc(C(=O)NC(=S)Nc2ccc(Cl)c(C(=O)O)c2)c1	3.4%	-12.6	-20.6
COc1cc(CNC2CCCC2)c(Br)cc1OC1CCCC1	-36.1%	-22.1	-6.6
CC1CCCC(C)N1CCCNC(=O)Cn1ncc2c([nH]c3ccccc32)c1=O (stereo not given)	-22.0%	-2.8	-0.7
COc1ccc(-c2csc(NCCn3c(C)nc4cc(C(F)(F)F)ccc43)n2)cc1	1.1%	36.6*	73.4
O=C1Nc2ccccc2N(O)N1c1cc(-c2ccccc2Cl)no1	1.0%	1.3	8.2
C/C(CC(=O)Nc1ccc2c(c1)OCCO2)=N\NC(=O)COc1cccc(C)c1	0.0%	-6.4	-7.8
COc1cc(-n2c(=O)c3ccccc3n(Cc3cccc(Cl)c3)c2=O)cc(OC)c1OC	·	7.1	·
CN(CCCOc1ccccc1Br)Cc1ccccc1	0.0%	-17.1	-98.1*
COc1cc(C(=O)OCCN2CCOCC2)cc(OC)c1OC	12.6%	2.0	-7.2
CN1C(=O)Cc2cc(S(=O)(=O)N3CCN(c4ccc(Cl)cc4)CC3)ccc21	18.2%	0.2	16.8
Cc1ccc(-c2cc(C(F)(F)F)n3nc(C(=O)Nc4ccc(C#N)cc4)cc3n2)cc1	·	4.9	·
O=C(c1ccccc1Cl)N1CCCC(c2nc3c(nnn3Cc3ccc(F)cc3F)c(=O)[nH]2)C1 (stereo not given)	·	-10.4	·
Cc1cccc(OC(=O)CSc2nnc(-c3cccs3)o2)c1C	·	8.5	·
CCN1CCN(C(=O)c2ccc3c(=O)n(CCC4=CCCCC4)c(=O)[nH]c3c2)CC1	20.4%	-12.3	-53.8*
COc1cc(OC)cc(-c2sc3ccc(OC)cc3c2C#CC2(N)CCCCC2)c1	-0.9%	35.8*	64.2
CN(C)S(=O)(=O)c1cccc(C(=O)Nc2ccc(Cl)cn2)c1	-2.4%	-10.0	-77.3*
SMILES	a7 integrin act	D3 ag	D3 antag
COC(=O)c1sccc1S(=O)(=O)N(CC(=O)NCc1ccc(C)cc1)c1ccc(C)cc1	·	-0.1	·
COc1cccc(N2C(=O)N(c3ccccc3Cl)C3CS(=O)(=O)CC32)c1 (stereo not given)	1.3%[7.66 µM]	1.6	-20.1
COc1ccc(N2C(=O)C3CCCN3C2c2ccccc2)cc1Cl (stereo not given)	21.0%	-2.0	-4.9
COc1ccc(C(=O)COC(=O)CCNS(=O)(=O)c2ccc(NC(C)=O)cc2)c(OC)c1	11.9%	6.2	0.0
O=C(c1ccccc1)c1ccc(OCC(O)CN2CCCCC2)cc1 (stereo not given)	-25.3%	2.3	-66.6*
CC1Sc2ccc(S(=O)(=O)N3CCC(C(=O)NCC(C)c4ccccc4)CC3)cc2NC1=O (stereo not given)	-33.6%	-3.5	6.4
CCOC(=O)NC(=O)CSc1cc(C)c2cc(C)cc(C)c2n1	0.0%	5.4	-1.1
O=C(Cn1cncn1)N/N=C/c1ccccc1Cl	9.9%	2.8	-4.2
NCc1cc2c3c(c1)CCCN3CCC2	1.3%	10.5	-65.5*
CCC(C)NCCCCOc1ccc(Cl)cc1C (stereo not given)	-47.6%	-10.6	-59.5*
Cc1ccc(/C=N/NC(=O)c2nnn(-c3nonc3N)c2CN(C)C)o1	?	-34.2	2.8
O=C(NC1CCCC1)C(c1ccncc1)N(C(=O)Cc1cccs1)c1ccc(F)cc1 (stereo not given)	0.0%	38.4*	11.0
O=[N+]([O-])c1ccc(N/N=C/c2sc(N3CCOCC3)nc2-c2ccccc2)c(S(=O)(=O)Nc2ccccc2Cl)c1	-41.7%	-3.5	-52.5*
CN1CCN(CCC(=O)Nc2ccccc2)CC1	35.2%	10.7	-4.1
NS(=O)(=O)c1ccc(N/N=C/c2ccc(C(=O)O)cc2)c([N+](=O)[O-])c1	0.0%	0.4	-50.6*
CC(Cc1ccccn1)NC(=O)c1ccc(OC2CCN(CCc3ccccc3)CC2)cc1 (stereo not given)	11.0%	-9.8	-66.2*
Cc1ccccc1C1C(C#N)=C2N=C(N)c3c(sc4c3CCCCC4)N2C2=C1C(=O)CC(C)(C)C2 (stereo not given)	3.4%	-8.2	-60.8*
NCCCn1c(C(=O)c2cc(Cl)c(N)c(Cl)c2)c2ccccc2[n+]1[O-]	-5.7%	10.0	-16.0
Cc1cc(S(=O)(=O)Nc2ccc(C(=O)NCCCN3CCOCC3)cc2)ccc1F	15.5%	-19.5	-13.3
Cc1ccc2c(=O)c(CN3CCCCCC3)c(C)[nH]c2c1C	-25.0%	-7.5	-17.0
Cn1c(-c2c(N)n(C3CCCC3)c3nc4ccccc4nc23)nc2ccccc21	0.0%	2.0	78.0
CC(Nc1ccc(-c2nc(-c3cccnc3)no2)cc1[N+](=O)[O-])c1ccccc1 (stereo not given)	·	1.7	·
O=C(N1CCN(Cc2ccc3c(c2)OCO3)CC1)C12CC3CC(CC(C3)C1)C2	?	-29.5	-64.2*
CCOC(=O)c1c(NC(=O)CSc2nnc(C)c(=O)[nH]2)sc2c1CCCC2	-3.6%	-5.8	3.1
Cc1cccc(OCC(=O)NNC(=O)CCN2CCN(c3ccccc3)CC2)c1C	-44.5%	-9.1	-83.0*
SMILES	a7 integrin act	D3 ag	D3 antag
COc1ccc(C(C#N)=Cc2cccc(OC)c2OC)cc1	-34.4%	3.1	40.6
COc1cc(N)c(Cl)cc1C(=O)OCC(=O)NCC1CCCO1 (stereo not given)	2.6%	-3.7	-14.0
O=C(COC(=O)c1cc(F)c(F)cc1Cl)NC1CC1	-18.5%	7.5	11.3
CCOC(=O)C(=CNc1ccc(C)cc1C)C(=O)OCC	-41.4%	15.5	88.9
COc1cc2[nH]c(=S)n(NC(=O)c3ccccc3)c(=O)c2cc1OC	-3.5%[7.66 µM]	-29.5	-60.8*
Cc1nc2ccc([N+](=O)[O-])cc2c(=O)n1Cc1ccc([N+](=O)[O-])cc1	10.9%	0.5	-1.2
CCOC(=O)C1Nc2ccc(C(F)(F)F)cc2C2c3ccccc3CC12 (stereo not given)	0.0%	0.0	-23.5
CN1C/C(=C/c2cccnc2)C(=O)/C(=C/c2cccnc2)C1	-59.8%	-7.6	-55.3*
c1cc(-c2cc3c(o2)CCCC3OCCN2CCOCC2)cs1 (stereo not given)	·	-11.0	?
Brc1cccc(CN2CCCCCC2)c1	-6.7%	-13.3	-17.1
CCN(Cc1ccccc1)C(=O)CSc1n[nH]c(N)n1	0.0%	5.3	5.7
COc1cc(Cl)c(CNC[C@H]2O[C@@H](n3cnc(C(N)=O)n3)[C@H](O)[C@@H]2O)c(Cl)c1O	7.6%	1.7	40.5
CC1(C)CC(=O)C(N=Nc2cccc([N+](=O)[O-])c2)=C(O)C1	-22.0%	-18.1	-67.2*
COCCn1c(C)cc(C2=NNC(=Nc3ccc(OC)cc3)SC2)c1C	-11.6%	-3.5	-12.2
